Test results from PubChem BioAssay (NCATS).
Several values for one entry are separate records, joined by “and”; a condition that tells them apart may be missing. Equal values may be shown once. Records with an inconclusive call do not appear. A call without a number means that no potency is given here. A number with no mark means an inactive call. Activity calls are given as the source filed them. Unless noted, calls come from the whole dose curve; as a rule, active = well fitted curve in the direction sought with a large enough effect; inconclusive = small, poorly fitted or top-dose-only effect, or another doubt; inactive = no such curve, though single readings can be large; an effect the other way counts as inactive or inconclusive.

Assays:
[1] = target: Cellular tumor antigen p53 (Homo sapiens) (UniProt P04637); assay: Primary qHTS for small molecule compounds that upregulate eGFP-tagged delta133p53alpha (in N-terminal) cells. (AID 2060322); conditions: NCI-H358 eGFP-delta133p53alpha fluorescence, 24 h; activation: active compounds read high; note: series mostly up to about 56 µM; nearly all actives have a fitted effect of over 75% in size
Cellular tumor antigen p53 (Homo sapiens), sequence (P04637 whole entry, looked up): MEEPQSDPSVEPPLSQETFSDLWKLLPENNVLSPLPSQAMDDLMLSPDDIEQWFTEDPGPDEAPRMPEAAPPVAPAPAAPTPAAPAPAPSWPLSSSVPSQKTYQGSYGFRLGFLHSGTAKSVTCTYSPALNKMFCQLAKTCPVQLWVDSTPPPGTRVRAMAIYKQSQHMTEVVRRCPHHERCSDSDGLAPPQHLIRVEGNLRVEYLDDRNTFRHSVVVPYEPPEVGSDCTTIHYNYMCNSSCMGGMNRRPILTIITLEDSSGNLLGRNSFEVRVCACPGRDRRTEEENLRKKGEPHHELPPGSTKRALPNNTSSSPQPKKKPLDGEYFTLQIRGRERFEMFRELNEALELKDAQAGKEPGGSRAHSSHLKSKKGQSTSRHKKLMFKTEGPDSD
Summary of the method: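 NCI-H358 cells pre-induced 24 h with 10 ng/ml doxycycline to express N-terminal eGFP-delta133p53alpha, then dosed 24 h at 37C without doxycycline; fixed, Hoechst-stained, GFP intensity by laser scanning cytometry, normalized to DMSO (0%) and 57.5 uM 5-azacytidine (100%).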

[2] = target: Cellular tumor antigen p53 (Homo sapiens) (UniProt P04637); assay: Primary qHTS for small molecule compounds that upregulate eGFP-tagged delta133p53alpha (in C-terminal) cells. (AID 2060324)
Summary of the method: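 NCI-H358 cells with doxycycline-inducible D133p53a-eGFP (C-terminal tag), pre-induced 24 h with 100 ng/ml doxycycline, plated 800/well in doxycycline-free medium and treated 24 h at 37 °C with compound titrations. Cells were then fixed and Hoechst-stained, and GFP intensity was read by laser scanning cytometry.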

[3] = target: Aldehyde dehydrogenase, mitochondrial (Homo sapiens) (UniProt P05091); assay: qHTS for Inhibitors of the Aldehyde Dehydrogenase Family (ALDH2) Validation screens (AID 2061302; active = well fitted inhibition curve with a large enough effect; title and protocol of this record describe different tests)
[4] = BET inhibitor-based combinations targeting novel dependencies in MECOM-rearranged (r) AML: HNT-34 cell line (AID 2202234); note: nearly all actives have a fitted effect of over 35% in size; note: potency is the fitted concentration of half-maximal effect
Summary of the method: (§1)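 Normalized to DMSO and empty-well controls, the luminescence data from CellTiter-Glo after 48 hr drug exposure were fitted across 11 concentrations. Reported metrics are area under the dose-response curve and its Z-transformed form.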

[5] = BET inhibitor-based combinations targeting novel dependencies in MECOM-rearranged (r) AML: UCSD-AML1 cell line (AID 2202235); note: nearly all actives have a fitted effect of over 40% in size; note: potency is the fitted concentration of half-maximal effect
Summary of the method: as §1

[6] = target: Retinaldehyde dehydrogenase 3 (Homo sapiens) (UniProt P47895); assay: qHTS for Inhibitors of the Aldehyde Dehydrogenase Family (ALDH1A3) Validation screen (AID 2061312); note: nearly all actives have a fitted effect of over 45% in size
[7] = BET inhibitor-based combinations targeting novel dependencies in MECOM-rearranged (r) AML: MV-4-11 cell line (AID 2202233); note: nearly all actives have a fitted effect of over 45% in size; note: potency is the fitted concentration of half-maximal effect
Summary of the method: as §1

[8] = BET inhibitor-based combinations targeting novel dependencies in MECOM-rearranged (r) AML: AML-191 cell line (AID 2202236; note: nearly all actives have a fitted effect of over 35% in size)
Summary of the method: (§2)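 Here, 11-point titrations of each agent were applied to 500 seeded cells and incubated 48 hr; CellTiter-Glo signal, scaled against DMSO and empty wells, was integrated as AUC, then Z-scored within the individual line.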

[9] = BET inhibitor-based combinations targeting novel dependencies in MECOM-rearranged (r) AML: AML-194 cell line (AID 2202237; note: nearly all actives have a fitted effect of over 40% in size)
Summary of the method: as §2

[10] = target: Retinal dehydrogenase 2 (Homo sapiens) (UniProt O94788); assay: qHTS for Inhibitors of the Aldehyde Dehydrogenase Family (ALDH1A2) Confirmation screens (AID 2061314); note: nearly all actives have a fitted effect of over 65% in size
[11] = target: Aldehyde dehydrogenase, mitochondrial (Homo sapiens) (UniProt P05091); assay: qHTS for Inhibitors of the Aldehyde Dehydrogenase Family (ALDH2) Confirmatory screens (AID 2061303; active = well fitted inhibition curve with a large enough effect; title and protocol of this record describe different tests; note: nearly all actives have a fitted effect of over 45% in size)
[12] = qHTS for Inhibitors of the Aldehyde Dehydrogenase Family (ALDH1A2, ALDH1A3, ALDH2, ALDH3A1) (AID 2061307); note: nearly all actives have a fitted effect of over 50% in size
[13] = target: Aldehyde dehydrogenase 1A1 (Homo sapiens) (UniProt P00352); assay: qHTS for Inhibitors of the Aldehyde Dehydrogenase Family (ALDH1A1) Confirmatory screens (AID 2061316); note: nearly all actives have a fitted effect of over 65% in size
[14] = BET inhibitor-based combinations targeting novel dependencies in MECOM-rearranged (r) AML: SET-2 cell line (AID 2202231); conditions: SET-2 AML cells viability, CellTiter-Glo luminescence, 48 h; viability: active compounds read low, series mostly up to about 46 µM; note: nearly all actives have a fitted effect of over 35% in size
Summary of the method: as §2

[15] = BET inhibitor-based combinations targeting novel dependencies in MECOM-rearranged (r) AML: OCI-AML3 cell line (AID 2202232); conditions: Potency: OCI-AML3 viability; note: series mostly up to about 46 µM; nearly all actives have a fitted effect of over 35% in size
Summary of the method: as §2

Q: With `Cc1oncc1C(=O)Nc1ccc(C(F)(F)F)cc1` as the compound, how does the activation [1] read?
A: -3.35% and -18.5% and -19%

Q: What about the Potency [2] of the same compound?
A: inactive

Q: And the Potency [3]?
A: inactive

Q: And the Potency [4]?
A: 16.6 µM (active)

Q: What about the Potency [5] of the same compound?
A: inactive

Q: Which results are given for `OC(CCN1CCCCC1)(c1ccccc1)C1CC2C=CC1C2` (stereo not drawn)?
A: activation [1]: -27.6% and 6.19% and -26.9%; Potency [2]: inactive; Potency [3]: inactive; Potency [6]: inactive; Potency [7]: 23.5 µM (active); Potency [4]: inactive; Potency [5]: inactive; Potency [8]: inactive; Potency [9]: inactive

Q: For `CCN1CCc2nc(N)oc2CC1`, which activation [1] is on record?
A: -8.37% and -17.5%

Q: And the Potency [2]?
A: inactive

Q: And the Potency [3]?
A: inactive

Q: And the Potency [10]?
A: inactive

Q: With `COc1cc(/C=C(\C#N)C(=O)Nc2nnc(C(F)(F)F)s2)ccc1OCc1ccc(C(F)(F)F)cc1C(F)(F)F` as the compound, how does the activation [1] read?
A: -42%

Q: What about the Potency [2] of the same compound?
A: inactive

Q: What about the Potency [11] of the same compound?
A: inactive

Q: And the Potency [12]?
A: inactive

Q: And the Potency [10]?
A: inactive

Q: What about the Potency [13] of the same compound?
A: inactive

Q: What about the viability [14] of the same compound?
A: 111%

Q: What about the Potency [7] of the same compound?
A: inactive

Q: And the Potency [4]?
A: inactive

Q: And the Potency [5]?
A: inactive

Q: And the Potency [8]?
A: inactive

Q: And the Potency [9]?
A: inactive

Q: Which activation [1] does the source give for `Cn1ccc2cc3c(cc21)CCN3C(=O)Nc1cccnc1` here?
A: 20.1% and 12% and -55.1%

Q: What about the Potency [2] of the same compound?
A: inactive

Q: What about the Potency [3] of the same compound?
A: inactive

Q: And the viability [14]?
A: 105%

Q: What about the Potency [4] of the same compound?
A: inactive

Q: And the Potency [5]?
A: inactive

Q: And the Potency [8]?
A: inactive

Q: What about the Potency [9] of the same compound?
A: inactive

Q: Which results are given for `CN1CCC(=C2c3ccccc3C=Cc3ccccc32)CC1`?
A: activation [1]: -15.3% and 19.5% and -34.1%; Potency [2]: inactive; Potency [3]: inactive; Potency [6]: inactive; Potency [5]: inactive; Potency [9]: inactive

Q: Which results are given for `NC(=O)OCC(COC(N)=O)c1ccccc1`?
A: activation [1]: -10.4% and 18.4% and 1.5%; Potency [2]: inactive; Potency [3]: inactive; viability [14]: 119%; Potency [15]: inactive; Potency [7]: inactive; Potency [4]: inactive; Potency [8]: inactive; Potency [9]: inactive

Q: For `CCCCC#Cc1nc(NC)c2ncn([C@@H]3O[C@H](CO)[C@@H](O)[C@H]3O)c2n1`, which activation [1] is on record?
A: -3.87%

Q: What about the Potency [2] of the same compound?
A: inactive

Q: And the Potency [11]?
A: inactive

Q: What about the Potency [12] of the same compound?
A: inactive

Q: And the Potency [10]?
A: inactive

Q: What about the Potency [13] of the same compound?
A: inactive

Q: What does the source list for `CN1C(C(=O)Nc2ccccn2)=C(O)c2ccccc2S1(=O)=O`?
A: activation [1]: -0.565% and -12.3% and -20.6%; Potency [2]: inactive; Potency [3]: inactive; viability [14]: 105%; Potency [15]: inactive; Potency [7]: inactive; Potency [4]: inactive; Potency [5]: inactive; Potency [8]: inactive; Potency [9]: inactive

Q: Which activation [1] does the source give for `Nc1nc(N)c(N=O)c(OCC2CCCCC2)n1` here?
A: -20.9%

Q: And the Potency [2]?
A: inactive

Q: And the Potency [3]?
A: inactive

Q: And the Potency [6]?
A: inactive

Q: And the Potency [4]?
A: 5.25 µM (active)

Q: What about the Potency [5] of the same compound?
A: 3.32 µM (active)

Q: Which activation [1] does the source give for `c1ccc(C(NCc2cccnc2)(c2ccccc2)c2ccccc2)cc1` here?
A: -2.89%

Q: And the Potency [2]?
A: inactive

Q: And the Potency [6]?
A: inactive
